# Reference: the supplement of paper PMC4466140
# Target: AgAbp1
# Assay: SPOT peptide array binding signal intensity (averaged, normalized) (arbitrary units (background-subtracted, floor 0; scale differs between SH3 domains)); higher = stronger binding of the SH3 domain to the peptide
# In short: (§1)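 SH3 domains from four yeast species were expressed as GST fusions in E. coli BL21(DE3) and purified on glutathione Sepharose. Each was incubated at 10 μg/ml overnight at 4°C in TBS-based blocking buffer on cellulose membranes bearing synthetic 15-mer peptides, in which serines replaced cysteines. Bound protein was detected with anti-GST antibody, an HRP anti-mouse secondary and luminol, then imaged and quantified with Genespotter. The binding signal is the normalized, background-subtracted spot intensity averaged over replicates, in arbitrary units that are not the same from one domain to another.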
row,Binder,SPOT peptide array binding signal intensity
1,GDHPKGPPPPPPPPD,≤ 0

# Target: AgBbc1
# Assay: as above
# In short: as §1
row,Binder,SPOT peptide array binding signal intensity
1,GDHPKGPPPPPPPPD,≤ 0

# Target: AgBem1-D1
# Assay: as above
# In short: as §1
row,Binder,SPOT peptide array binding signal intensity
1,GDHPKGPPPPPPPPD,≤ 0

# Target: AgBzz1-D1
# Assay: as above
# In short: as §1
row,Binder,SPOT peptide array binding signal intensity
1,GDHPKGPPPPPPPPD,440

# Target: AgBzz1-D2
# Assay: as above
# In short: as §1
row,Binder,SPOT peptide array binding signal intensity
1,GDHPKGPPPPPPPPD,43

# Target: AgCyk3
# Assay: as above
# In short: as §1
row,Binder,SPOT peptide array binding signal intensity
1,GDHPKGPPPPPPPPD,≤ 0

# Target: AgFus1
# Assay: as above
# In short: as §1
row,Binder,SPOT peptide array binding signal intensity
1,GDHPKGPPPPPPPPD,3

# Target: AgHof1
# Assay: as above
# In short: as §1
row,Binder,SPOT peptide array binding signal intensity
1,GDHPKGPPPPPPPPD,≤ 0

# Target: AgHse1
# Assay: as above
# In short: as §1
row,Binder,SPOT peptide array binding signal intensity
1,GDHPKGPPPPPPPPD,≤ 0

# Target: AgLsb1
# Assay: as above
# In short: as §1
row,Binder,SPOT peptide array binding signal intensity
1,GDHPKGPPPPPPPPD,≤ 0

# Target: AgLsb4
# Assay: as above
# In short: as §1
row,Binder,SPOT peptide array binding signal intensity
1,GDHPKGPPPPPPPPD,≤ 0

# Target: AgMyo5
# Assay: as above
# In short: as §1
row,Binder,SPOT peptide array binding signal intensity
1,GDHPKGPPPPPPPPD,1010

# Target: AgNbp2
# Assay: as above
# In short: as §1
row,Binder,SPOT peptide array binding signal intensity
1,GDHPKGPPPPPPPPD,3

# Target: AgRvs167
# Assay: as above
# In short: as §1
row,Binder,SPOT peptide array binding signal intensity
1,GDHPKGPPPPPPPPD,≤ 0

# Target: AgSho1
# Assay: as above
# In short: as §1
row,Binder,SPOT peptide array binding signal intensity
1,GDHPKGPPPPPPPPD,3

# Target: AgSla1-D1-D2
# Assay: as above
# In short: as §1
row,Binder,SPOT peptide array binding signal intensity
1,GDHPKGPPPPPPPPD,≤ 0

# Target: AgSla1-D3
# Assay: as above
# In short: as §1
row,Binder,SPOT peptide array binding signal intensity
1,GDHPKGPPPPPPPPD,699

# Target: CaAbp1-D1
# Assay: as above
# In short: as §1
row,Binder,SPOT peptide array binding signal intensity
1,GDHPKGPPPPPPPPD,≤ 0

# Target: CaAbp1-D2
# Assay: as above
# In short: as §1
row,Binder,SPOT peptide array binding signal intensity
1,GDHPKGPPPPPPPPD,≤ 0

# Target: CaBbc1
# Assay: as above
# In short: as §1
row,Binder,SPOT peptide array binding signal intensity
1,GDHPKGPPPPPPPPD,≤ 0

# Target: CaBem1-D1
# Assay: as above
# In short: as §1
row,Binder,SPOT peptide array binding signal intensity
1,GDHPKGPPPPPPPPD,≤ 0

# Target: CaBzz1-D1
# Assay: as above
# In short: as §1
row,Binder,SPOT peptide array binding signal intensity
1,GDHPKGPPPPPPPPD,2370

# Target: CaBzz1-D2
# Assay: as above
# In short: as §1
row,Binder,SPOT peptide array binding signal intensity
1,GDHPKGPPPPPPPPD,1470

# Target: CaCyk3
# Assay: as above
# In short: as §1
row,Binder,SPOT peptide array binding signal intensity
1,GDHPKGPPPPPPPPD,4

# Target: CaFus1
# Assay: as above
# In short: as §1
row,Binder,SPOT peptide array binding signal intensity
1,GDHPKGPPPPPPPPD,19

# Target: CaHof1
# Assay: as above
# In short: as §1
row,Binder,SPOT peptide array binding signal intensity
1,GDHPKGPPPPPPPPD,≤ 0

# Target: CaHse1
# Assay: as above
# In short: as §1
row,Binder,SPOT peptide array binding signal intensity
1,GDHPKGPPPPPPPPD,3.5

# Target: CaLsb1
# Assay: as above
# In short: as §1
row,Binder,SPOT peptide array binding signal intensity
1,GDHPKGPPPPPPPPD,≤ 0

# Target: CaLsb4
# Assay: as above
# In short: as §1
row,Binder,SPOT peptide array binding signal intensity
1,GDHPKGPPPPPPPPD,≤ 0

# Target: CaMyo5
# Assay: as above
# In short: as §1
row,Binder,SPOT peptide array binding signal intensity
1,GDHPKGPPPPPPPPD,34

# Target: CaNbp2
# Assay: as above
# In short: as §1
row,Binder,SPOT peptide array binding signal intensity
1,GDHPKGPPPPPPPPD,≤ 0

# Target: CaRvs167
# Assay: as above
# In short: as §1
row,Binder,SPOT peptide array binding signal intensity
1,GDHPKGPPPPPPPPD,0.333

# Target: CaRvs167-3
# Assay: as above
# In short: as §1
row,Binder,SPOT peptide array binding signal intensity
1,GDHPKGPPPPPPPPD,1

# Target: CaSho1
# Assay: as above
# In short: as §1
row,Binder,SPOT peptide array binding signal intensity
1,GDHPKGPPPPPPPPD,≤ 0

# Target: CaSla1-D1-D2
# Assay: as above
# In short: as §1
row,Binder,SPOT peptide array binding signal intensity
1,GDHPKGPPPPPPPPD,≤ 0

# Target: CaSla1-D3
# Assay: as above
# In short: as §1
row,Binder,SPOT peptide array binding signal intensity
1,GDHPKGPPPPPPPPD,≤ 0

# Target: ScAbp1
# Assay: as above
# In short: as §1
row,Binder,SPOT peptide array binding signal intensity
1,GDHPKGPPPPPPPPD,≤ 0
